Out of some 220,000 compounds screened, about 2,400 (1.1%) were called active. Entries that show only a call come without a potency. Not shown: some 7% with an inconclusive outcome. Calls come from the whole dose curve; as a rule, active = well fitted inhibition curve with a large enough effect; inconclusive = small, poorly fitted or top-dose-only effect, or effect the other way; inactive = no such curve, though single readings can be large or run the other way. For the sample, actives were picked, then their nearest neighbours and some compounds at random.
Assay: qHTS Multiplex Assay to Identify Dual Action Probes in a Cell Model of Huntington: Aggregate Formation (GFP); note: nearly all actives have a fitted effect of over 60% in size
Conditions: PC12 HttQ103-GFP aggregates, Acumen cytometry, 40 h; series mostly up to 9.22 µM
From the text: NIH Chemical Genomics Center [NCGC]
NIH Molecular Libraries Probe Production centers Network [MLPCN]
Assay Submitter (PI): Wei Zheng
Huntington's disease is a neurodegenerative disorder caused by a trinucleotide repeat expansion in Exon 1 of the Huntingtin gene. The CAG trinucleotide encodes glutamine and polyglutamine expansions cause cell death in selective areas of the brain. Huntington polyglutamine repeats have the tendency to form aggregates which are observable in later stages of the disease. The exact nature of the aggregates, whether toxic, protective, or insignificant, is unclear.
A stable PC12 cell line containing a gene fusion of Exon 1 of the Huntingtin gene linked to GFP under the control of the inducible ecdysone promoter were used as the cell-based model of Huntington Disease for high throughput screening. Exon 1 of the Huntingtin gene contained an expansion of 103 polyglutamines (Q103) which, when expressed, caused cell death and distinct, bright GFP aggregates. The amount of cell death and the size and intensity of GFP aggregates increased over time and induction level. The cell death were quantified with a measurement of ATP content in the cells. A maximal 40-50% of cell death was observed when the Huntington gene was induced in this cell line.
We optimized this assay in a homogeneous 1536 well format. A quantitative high throughput screen (qHTS) was conducted on the PC12 cells which were induced to express the toxic fusion construct. Small molecules which reduced aggregate formation were identified bu using a laser scanning cytometer calibrated to detect the aggregates in cell lysates.
PC12 cells stably containing a construct with an ecdysone inducible promoter expressing GFP fused to the exon 1 of HTTQ103 (Huntington protein which containing a 103 ployglutamine expansion) were used.
NCGC Assay Protocol Summary:
Sequence, Parameter, Description
1, Reagent, 5 uL 1500 cells/well 1536 TC treated White clear bottom plate
2, Compound, 23 nL Tebufenozide inducer (100 nM final) to all columns
3, Compound, 23 nL 40 uM to 0.5 nM Libraries
5, Reagent, 5 ul ATPLite cell death assay reagent
6, Detector, Aggregate quantitation by Acumen Explorer
Media consisted of phenol red free DMEM + 5% equine serum (Hyclone # SH30072.03 ), 5% supplemented Bovine Calf Serum (Hyclone # SH30074.03 ), 1x pen/strep, no G418
Acumen Explorer was used to quantitate GFP aggregates using the following criteria: […] laser excitation, 500-530 nm emission, the PMT was set at a voltage of 450 volts, and objects ranging in size of […] in size having a signal of 6 STDEV above background were collected.
Control columns: 1 = DMSO, 2= 2 uM teb dilns (1:1), 4 = 100 nM Teb inducer. Sample columns received 100 nM Teb.
Potency is the fitted concentration of half-maximal effect.

SMILES | Potency
COC([CH2][Hg])CNC(=O)c1ccccc1OCC(=O)O (stereo not given) | inactive
COc1ccc(-n2c(-c3ccccc3)nc3ccccc3c2=O)cc1 | inactive
CCCCC(=O)N/N=C/c1c(O)n(CCC2=CCCCC2)c(=O)[nH]c1=O | inactive
c1ccc2sc(SNC3CCCCC3)nc2c1 | inactive
COc1cccc(CN2CCCC(C(=O)c3ccccc3SC)C2)c1O (stereo not given) | inactive
C=CCN1CCC23c4c5ccc(O)c4O[C@H]2C(=O)CC[C@@]3(O)C1C5 (stereo not given in full) | inactive
CCCCC(=O)N/N=C/c1c(O)n(-c2ccccc2)c(=O)[nH]c1=O | inactive
CCCCCn1c(=O)c(C(=O)Nc2c(C)n(C)n(-c3ccccc3)c2=O)c(O)c2ccccc21 | inactive
CN1CCCC(=C(c2cccs2)c2cccs2)C1 | inactive
O=Cc1cn(Cc2ccc(F)cc2Cl)c2ccccc12 | 10 µM (active)
CC(C)c1ccc(-n2c(O)c(/C=N/N3CCOCC3)c(=O)[nH]c2=S)cc1 | inactive
CC[N+]1(CCOC(=O)C(O)(c2ccccc2)c2ccccc2)CCCCC1 | inactive
CC1C2Cn3c(nc4ccccc43)C1N(C)O2 (stereo not given) | inactive
CCCCCn1c(=O)c(C(=O)NCc2ccccn2)c(O)c2ccccc21 | 31.6 µM (active)
CC(Cc1ccccc1)NC=O (stereo not given) | inactive
Cc1ncc(CC(=O)n2cc(C(=O)c3cc(Cl)ccc3O)cn2)s1 | 14.1 µM (active)
CN1CCN(/N=C/c2c[nH]c3ccccc23)CC1 | inactive
O=C(N/N=C/c1ccc([N+](=O)[O-])o1)c1cc([N+](=O)[O-])cc([N+](=O)[O-])c1O | inactive
CCCCC(=O)N/N=C/c1c(O)n(CC)c(=S)n(CC)c1=O | 3.98 µM (active)
CCCn1c(C(=O)c2ccccc2OC)nc2ccccc21 | inactive
